The text below walks through data of PubChem BioAssay (EPA / NIEHS).

Molecules are shown by their SMILES. Active and inactive are the calls of the source. Rule for the calls: active = hit-call score of the fitted dose curve at least 0.9, where 1 is the maximum; inactive = score below 0.9.

Heat shock factor protein 1 (Homo sapiens), sequence (Q00613 whole entry, looked up): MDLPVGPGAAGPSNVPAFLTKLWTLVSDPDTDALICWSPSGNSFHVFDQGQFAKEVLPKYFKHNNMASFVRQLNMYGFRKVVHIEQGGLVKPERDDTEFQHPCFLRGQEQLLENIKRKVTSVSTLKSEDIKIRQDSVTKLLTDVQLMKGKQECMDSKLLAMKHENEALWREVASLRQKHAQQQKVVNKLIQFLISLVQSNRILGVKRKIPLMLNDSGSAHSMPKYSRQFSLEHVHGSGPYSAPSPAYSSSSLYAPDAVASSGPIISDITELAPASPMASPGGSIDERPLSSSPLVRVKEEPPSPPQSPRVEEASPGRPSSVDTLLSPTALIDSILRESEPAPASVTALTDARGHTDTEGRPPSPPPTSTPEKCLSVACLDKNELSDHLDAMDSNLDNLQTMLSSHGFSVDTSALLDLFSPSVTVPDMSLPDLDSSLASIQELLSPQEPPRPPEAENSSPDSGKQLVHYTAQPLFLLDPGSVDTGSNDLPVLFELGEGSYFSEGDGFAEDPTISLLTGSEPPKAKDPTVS

The target in the assay is Heat shock factor protein 1 (Homo sapiens) (UniProt Q00613). The experiment in a line: ATG_HSE_CIS: Attagene CIS-FACTORIAL HepG2 Assay for human Heat Shock Transcription Factor 1 (HSE) (AID 2282953). As to conditions: HepG2 HSE cis-reporter, Attagene RNA transcription; actives raise or lower the signal. Here is the method:
ATG_CIS is a cell-based, multiplexed-readout assay that uses HepG2, a human liver cell line, with measurements taken at 24 hours after chemical dosing in a 24-well plate.ATG_HSE_CIS is one of 52 assay component(s) measured or calculated from the ATG_CIS assay. It is designed to make measurements of mRNA induction, a form of inducible reporter, as detected with fluorescence intensity signals by Reverse transcription polymerase chain reaction (RT-PCR) and Capillary electrophoresis technology.Data from the assay component ATG_HSE_CIS was analyzed into 1 assay endpoint. This assay endpoint, ATG_HSE_CIS, was analyzed with bidirectional fitting relative to DMSO as the negative control and baseline of activity. Using a type of inducible reporter, measures of mRNA for gain or loss-of-signal activity can be used to understand the reporter gene at the transcription factor-level as they relate to the gene HSF1. Furthermore, this assay endpoint can be referred to as a primary readout, because this assay has produced multiple assay endpoints where this one serves a reporter gene function. To generalize the intended target to other relatable targets, this assay endpoint is annotated to the dna binding intended target family, where the subfamily is heat shock protein.
Human liver HepG2 cells are transiently transfected with multiple reporter transcription units (MRTUs) in 6-well plates using FuGene 6 reagent (Roche; 3 ml FuGene/1 mg DNA). The MRTU constructs are regulated by a cis-regulating element (promoter). […] A major difference between the CIS and TRANS system is that in CIS activities of endogenous TFs are measured, whereas the TRANS assay evaluates changes in activities of exogenous, chimeric NR-Gal4 proteins. […] At the end of 24 hour incubation, total RNA was isolated using TriZol reagent (Invitrogen). The isolated RNA is then reverse-transcribed using oligo(dT) primer and Mo-MLV reverse transcriptase (Invitrogen) with DNAse I (Ambion) treatment for 30 min. The one-tenth of the produced cDNA was amplified by PCR using Taq DNA polymerase (Invitrogen) and two reporter sequence-specific primers. The PCR products were fluorescently labeled by primer extension with 6-arboxyfluorescein (6-FAM) 5'-labeled reporter sequence-specific primer (2 min at 95 C, 20 s at 68 C and 10 min at 72 C) and these products were digested with 5U of HpaI (New England Biolabs) for 2h at 37 C. The fragments were purified using Qiaquick PCR columns (Qiagen), analyzed on an ABI 3130xL genetic analyzer (Applied Biosystems) with peak positions identified by using a set of X-rhodamine (ROX)-labeled MapMarker1000 molecular weight standards (BioVentures). The raw capillary electrophoresis data was processed using Attagraph software (Attagene).
Regarding `CN1CCCC1`, the compound was called inactive.

For `CC(C)CC(=O)CC(C)C`, the compound was called inactive.

Regarding `CCCCCCC1CCC(=O)O1` (stereo not given), the call was inactive.

With `CCCCOC(=O)COc1ccc(Cl)cc1Cl`, the result was inactive.

As for `Brc1ccc(Oc2ccc(Br)cc2)cc1`, the compound was called inactive.

As for `COC(=O)CCSCCC(=O)OC`, the outcome was inactive.

As to `CCCCCCCCCC/C=C/C1CC(=O)OC1=O` (stereo not given), the call was inactive.

Consider `C[C@H]1C[C@H]2[C@@H]3CCC4=CC(=O)C=C[C@]4(C)[C@@]3(F)[C@@H](O)C[C@]2(C)[C@@]1(O)C(=O)CO`, for which the call was inactive.

For `CCCCCCOC(=O)CCCCCCCC(=O)OCCCCCC`, the result was inactive.

`O=C(C(=O)c1ccccc1)c1ccccc1`: the compound was classed as inactive.

As to `COCCCN`, the call was inactive.

For `Oc1cccc2ccccc12`, the compound was called inactive.

Take `CCCC(=O)OC/C=C(\C)CCC=C(C)C`: the call was inactive.

For the compound `O=C(c1ccccc1)c1ccccc1O`, the compound was called inactive.

Consider `O=C(O)c1nc(Cl)c(Cl)c(Cl)c1Cl`, for which the compound was called inactive.

With `Cc1cc2nc3c(=O)[nH]c(=O)nc-3n(C[C@H](O)[C@H](O)[C@H](O)CO)c2cc1C`, the result was inactive.

On to `Cc1cc(C)c(S(=O)(=O)O)cc1N=Nc1cc(S(=O)(=O)O)c2ccccc2c1O`, for which the outcome was inactive.

As for `CC1=C(CC=O)C(C)(C)CCC1`, the compound was classed as inactive.

In the case of `O=S(=O)(O)c1cccc2ccccc12`, the result was inactive.

Take `CC/C=C\CCCCCO`: the outcome was inactive.

Turning to `NC(N)=Nc1nc(CSCCC(N)=NS(N)(=O)=O)cs1`, the outcome was inactive.

As for `CC(C)n1c(/C=C/[C@@H](O)C[C@@H](O)CC(=O)O)c(-c2ccc(F)cc2)c2ccccc21`, the compound was classed as inactive.

In the case of `CC/C=C/CCO`, the outcome was inactive.

For `C=CCOC(=O)C(=C)C`, the call was inactive.

In the case of `COc1ccc2ccccc2c1`, the call was inactive.

As to `CCCCNC(N)=O`, the compound was called inactive.

Consider `O=C1NC(=O)[C@@H]2CC=CC[C@H]12`, for which the outcome was inactive.

With `O=C(O)/C=C\C(=O)O`, the outcome was inactive.

For the compound `CCCCCCCCCCC1CO1` (stereo not given), the result was inactive.

In the case of `CC1=C(CC(=O)O)c2cc(F)ccc2/C1=C\c1ccc(S(C)=O)cc1` (stereo not given), the AC50 (commonly the concentration at which the activity in the assay is half-maximal) is 180 µM (active).

For the compound `O=C1NC(=O)C2CC=CCC12` (stereo not given), the call was inactive.

With `O=C(O)/C=C/C(=O)O`, the compound was called inactive.

As for `Cc1ccccc1S(N)(=O)=O`, the result was inactive.

Turning to `c1cc(N(CC2CO2)CC2CO2)ccc1Cc1ccc(N(CC2CO2)CC2CO2)cc1` (stereo not given), the AC50 is 18.6 µM (active).

In the case of `CC(C)(Oc1ccc(Cl)cc1)C(=O)O`, the call was inactive.

Turning to `CC(C)=CCOC(=O)c1ccccc1`, the outcome was inactive.

Take `CCCOCCC`: the result was inactive.

As for `Oc1ccc(Cl)cc1C1CCCC1`, the compound was classed as inactive.

Turning to `Cc1cc(O)cc(C)c1Cl`, the compound was classed as inactive.

With `CCOC(=O)CC(=O)OCC`, the compound was classed as inactive.
